# Screening results as filed in PubChem BioAssay.
# Sfp PPTase inh: blocks B. subtilis Sfp PPTase activity; Q9F4F7; Biochemical Sfp PPTase activity, qHTS; Potency, µM, for inactives: largest response in the series, negative = inhibition, usual class: inhibitors; actives 3.5% (n = 310,000); AID 1490;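 also: the enzyme is Sfp with the accession as filed and its product quenches rhodamine fluorescence; 0% = enzyme reaction without inhibitor and -100% = no enzyme wells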
#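 Fluorescence-quenching assay with 15 nM Sfp, 5 uM rhodamine-CoA and 12.5 uM BHQ-2-labelled ybbR peptide in pH 7.6 Hepes/MgCl2 buffer. Enzyme was pre-incubated with compound for 15 min at room temperature. Rate was taken from the 30-min fluorescence change (525/598 nm).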
# G9a block: blocks human histone lysine methyltransferase G9a; G9a H3K9 monomethylation, AlphaScreen, 2 h; actives 8.8% (n = 350,000); Q96KQ7; AID 504332; Potency, µM (top dose mostly 102 µM), inactives show top-dose activity, negative = inhibition, usual class: inhibitors; also: % is scaled to controls: 0 for no effect and ±100 for the full control effect; nearly all actives have a fitted effect of over 75% in size
#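 Quantitative HTS format: methyltransferase activity on a biotin-tagged H3K9 peptide is measured by AlphaScreen, using a rabbit anti-monomethyl-H3K9 antibody with streptavidin donor and anti-IgG acceptor beads. Final levels are 20 nM enzyme, 500 nM peptide, 20 uM SAM; 2 h RT.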
# ALOX12 inh: ALOX12 (human) lipoxygenase inhibition; actives 1.1% (n = 580,000); P18054; Potency, µM (series often up to 108 µM), for the others: top-dose activity change, negative = inhibition, most hits filed as inhibitors; purified 12hLO, xylenol orange hydroperoxide absorbance; also: % is scaled to controls: 0 for no effect and ±100 for the full control effect
#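 Purified human 12hLO at 150 nM in 25 mM Hepes, 0.01% Triton X-100, pH 7.0, preincubated 15 min at room temperature with compound. Reaction started with 40 uM arachidonic acid, 30 min at room temperature. Hydroperoxide measured by Fe-xylenol orange, 573/405 nm absorbance ratio.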
# JMJD2A Tudor: inhibitors of human JMJD2A Tudor domain; AlphaScreen JMJD2A-Tudor / H3K4me3 peptide binding; Potency, µM (highest dose often 114 µM), inactives show top-dose activity change, negative = inhibition, actives largely listed as inhibitors; actives 4.4% (n = 390,000); AID 504339; also: % is scaled to controls: 0 for no effect and ±100 for the full control effect; nearly all actives have a fitted effect of over 50% in size
# BAZ2B inh: blocks human BAZ2B; Q9UIF8; AlphaScreen BAZ2B-H3K14Ac peptide displacement; Potency, µM (titrated, usually from 114 µM), without a hit: at the highest dose activity change, negative = inhibition, usual class: inhibitors; actives 4.4% (n = 360,000); AID 504333; also: % is scaled to controls: 0 for no effect and ±100 for the full control effect; nearly all actives have a fitted effect of over 60% in size
#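 Multi-concentration screen (max 110 uM) measuring displacement of acetylated histone H3 peptide from BAZ2B by AlphaScreen, using 50 nM protein, 50 nM peptide and 10 ug/mL streptavidin donor plus Ni-chelate acceptor beads.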
# HP1b chromo inh: HP1-beta chromodomain-methylated histone interaction inhibition. AlphaScreen HP1-beta / biotin-H3K9me3 peptide binding. Potency, µM (highest dose often 114 µM), without a hit: at the top dose activity change, negative = inhibition, most hits filed as inhibitors. actives 0.56% (n = 390,000). AID 540317; also: nearly all actives have a fitted effect of over 70% in size
#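 AlphaScreen: HP1-beta (50 nM) preformed 30 min with biotin-H3(1-18)K9me3 peptide (50 nM) in PBS pH 7.4, 0.01% Tween-20. Compound added for 30 min at RT, then streptavidin donor/nickel chelate acceptor beads (10 ug/mL) for 30 min.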
# Starred values were filed as active, the others as inactive; i = inactive; ? = inconclusive; . = no result given; [ ] = remark or other dose. Sampled rows, rich in hits. Any-hit rate of the full collection: about 8.7%. Calls follow the shape of the dose curve; as a rule, active = well fitted curve in the direction sought with a large enough effect; inconclusive = small, poorly fitted or top-dose-only effect, or another doubt; inactive = no such curve, though single readings can be large; an effect the other way counts as inactive or inconclusive. Potency is read from the fitted curve at half-maximal effect.
SMILES,Sfp PPTase inh,G9a block,ALOX12 inh,JMJD2A Tudor,BAZ2B inh,HP1b chromo inh
CCCNC(=O)c1nnsc1S(=O)c1ccc(Cl)cc1 (stereo unspecified),20µM*,25µM*,-23%,-18%,-2%,-15%
O=C(Nc1ccccc1)C1CC(=O)N(Cc2ccccc2)C1 (stereo unspecified),3%,2%,i,-14%,3%,34%
CC(OC(=O)CCc1nc2ccccc2[nH]c1=O)C(=O)c1ccccc1 (stereo unspecified),9%,79µM*,0%,5%,11%,30%
O=C(NC1(O)C(=O)c2ccccc2C1=O)c1c(Cl)cccc1Cl,13%,56µM*,?,-5%,-18%,12%
COc1ccc(/C=C(\NC(=O)c2ccccc2)C(=O)NCc2cccnc2)cc1,14%,-12%,-5%,-7%,19%,15%
COc1ccccc1N1C(=O)N(C(C)=O)C2C1Nc1ccccc1N2C (stereo unspecified),-21%,7.1µM*,-28%,?,.,-20%
CC(C)NC(=O)C1CCc2nnc(C3CCN(C(=O)c4ccccc4)CC3)n21 (stereo unspecified),.,.,6%[6.33 µM],.,.,.
CCN(Cc1nc2ccccc2c(=O)[nH]1)Cc1nc2cc(OC)c(OC)cc2c(=O)[nH]1,20%,20%[12.7 µM],-2%,11%,9%,30%
O=S(=O)(Nc1nc2ccccc2nc1NCc1ccccc1)c1cccs1,.,.,-58%,.,.,.
c1ccc2c(NCC3CCCO3)nc(N3CCOCC3)nc2c1 (stereo unspecified),20%,0%,-3%,-13%,-27%,25%
Cc1cc(/C=C2/C(=O)N(C)C(=S)N2C)ccc1N1CCCC1,-8%,8.9µM*,-16%,14µM*,14µM*,35µM*
CCC(=O)Nc1nc2ccccc2n1CCN1CCOCC1,5%,?,?,3.2µM*,.,-10%
O=C(O)CCc1nc2ccccc2[nH]1,1%,.,.,.,.,.
COc1cc(-c2cc(=O)c3c(O)cc(O)cc3o2)ccc1O,3%,-5%[12.7 µM],17%,-18%,-19%,19%
NNC(=O)c1ccc2c(c1)S(=O)(=O)NNC2=O,-5%,11µM*,?,28µM*,-32%,77%
CC(=O)Nc1ccc(C2=NNC(=NCC3CCCO3)SC2)cc1 (stereo unspecified),40µM*,14µM*,-7%,-26%,1%,8%
COc1ccc(CCNC(=O)Cn2nnc3ccccc3c2=O)cc1,-2%,71µM*,-15%,-10%,12%,20%
O=C(CSc1ccc2c(c1)OCCO2)NCc1ccccc1,3%,-5%,-2%,-9%,-13%,27%
CCN1c2cc(C(=O)Nc3ccc4c(c3)OCCO4)ccc2C(=O)N2CCCCC21 (stereo unspecified),.,.,43%,.,.,.
COc1ccc(-c2nc(S(=O)(=O)c3ccc(C)cc3)c(N3CCCC3)o2)cc1,-20%,?,?,?,-24%,79µM*
Cc1ccc(C2=NS(=O)(=O)N(C)C(C(=O)Nc3ccc4c(c3)OCO4)=C2)cc1,11%,79µM*,333%,?,?,-11%
CCCCCCCCn1c2c(c(=N)c3ccccc31)CCC2,13%,-26%,?,-17%,-1%,8%
N#Cc1ccc(OCC(=O)NCCCn2ccnc2)cc1,.,.,-16%,63µM*,.,9%[57 µM]
CC1CCc2c(sc(NC(=O)COC(=O)c3ccc(O)cc3)c2C#N)C1 (stereo unspecified),?,40µM*,-9%,?,-32%,-4%
CN(C)CCN(C(=O)/C=C/c1cccs1)c1nc2c(F)cc(F)cc2s1,-17%,?,?,40µM*,?,?
SMILES,Sfp PPTase inh,G9a block,ALOX12 inh,JMJD2A Tudor,BAZ2B inh,HP1b chromo inh
COCCN(C(=O)CCl)C(C(=O)NC1CCCCC1)c1ccccc1C (stereo unspecified),7%,2%[59 µM],-21%,-10%,7%,37%
CCc1ccc2nc(N(CCCN(C)C)C(=O)c3ccc(S(=O)(=O)N4CCCC4)cc3)sc2c1,1%,50µM*,?,-35%,-30%,18%
COc1ccc(Cc2nnc(Cl)c3ccccc23)cc1OC,8%,50µM*,0%,-10%,-35%,10%
CC(C)c1ccc(C2C(C#N)=C(N)N3C(=C2C#N)Sc2ccccc23)cc1 (stereo unspecified),-18%,35µM*,.,.,-10%[57.1 µM],.
CC(=O)c1ccc(NC(=O)O[C@@H]2CO[C@H]3[C@@H]2OC[C@@H]3NC(=O)NCc2ccccc2)cc1,.,.,7%,.,.,.
O=C(c1cccc(Cl)c1)N1CCCC(c2ccc(Cl)cc2)=N1,-26%,65%[59 µM],8%[57.4 µM],28%,44%,63%
CNC(=S)NNC(=O)COc1ccccc1C,-3%,32µM*,24%,20µM*,-35%,38%
O=C(CCN1CCCCO1)N1CCCC(CCc2ccc(F)c(F)c2)C1 (stereo unspecified),.,.,18%,.,.,.
Cc1cc(=S)cc(C)n1CCCn1ccnc1,4%,25µM*,12%,-20%,.,18%
COc1cccc(/C=N/NC(N)=S)c1OCc1ccccc1Cl,1%,5%[59 µM],28µM*,-28%,?,5%
Cc1c(Br)c(O)c(Br)c2sc(=O)oc12,2.8µM*,3.5µM*,-87%,45µM*,?,28µM*
